# The full ranking holds about 5,800 sequences; the median of “enrichment r” is about 0.68, and the highest 2% start at about 11. The list is a sample of the results.
# T1: UNK ZnF1-6 (called full-length) (human, UniProt Q9C0B0 30-357)
# T1 sequence: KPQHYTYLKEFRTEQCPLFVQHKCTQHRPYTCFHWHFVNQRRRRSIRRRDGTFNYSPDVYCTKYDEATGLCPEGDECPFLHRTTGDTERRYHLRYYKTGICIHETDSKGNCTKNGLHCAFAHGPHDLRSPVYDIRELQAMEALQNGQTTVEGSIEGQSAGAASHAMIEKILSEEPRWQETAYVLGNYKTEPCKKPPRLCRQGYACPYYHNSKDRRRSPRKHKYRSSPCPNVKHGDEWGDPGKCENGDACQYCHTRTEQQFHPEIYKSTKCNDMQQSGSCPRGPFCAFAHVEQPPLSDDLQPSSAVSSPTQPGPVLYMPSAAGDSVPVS
# B1: ENSG00000143373:stop:overlap|stop_codon|ENSG00000143373|stop_codon|NA|stop_codon (ssRNA)
# RNA: GGGAGUUCUACAGUCCGACGAUCACUUCCGCACGCAUGGCAUGGCGUUCAUCAGGGCUCGGCAGGGGGCUGUUGGGGACAACUAGUCUCCAAGGCCUGGGACUGACCAGCCCCUUCCUCUUGGAGCCUGGUUUUCCCUACUGCCAACAGAGGAUUGAGCAUCA
# B2: ENSG00000136451:be:win_2201|3pUTR|ENSG00000136451|bound_else_gene|NA|bound_elsewhere_windowed (ssRNA)
# RNA: GGGAGUUCUACAGUCCGACGAUCAUUGUGACCUGAUAUUUGGAGAUGUAAAUAUUGCUCAGCAUAUUAAUCCCGAUGGAAUAUAGCAUUGUAGUUGACUUUUUAAAAAAAAAAAAAAUUUAAAAAAAAUCUACAAAUUGUGUUCAACAGAGGAUUGAGCAUCA
# B3: chr3:11298707:11298833:+|CDS|ENSG00000197548|unk|total|mutant (ssRNA)
# RNA: GGGAGUUCUACAGUCCGACGAUCAUAAUGGCGGCAGCUACGGGGGAUCCUGGACUCUCUAAACUGCAGUUUGCCCCUUUCCGCCGUGCCUUGGAUGUUGGGUUUUGGCAUGAGUUGACCCAGAAGAAGCUGAACGAGUAUCGGCAACAGAGGAUUGAGCAUCA
# B4: chrX:15345595:15346132:-|three_prime_utr|ENSG00000165197|control|control|control (ssRNA)
# RNA: GGGAGUUCUACAGUCCGACGAUCCAGACCAACCUUCCAUUCACACCAGCUAAGGAGUCCCUGGUUCAUUGAUGGAUGUCUUCUAGCUGCAGAUGCCUCUGCGCACCAAGGAAUGGAGAGGAGGGGACCCAUGUAAUCCUUUUGCAACAGAGGAUUGAGCAUCA
# B5: chrX:65741840:65741941:+|3pUTR|ENSG00000147065|msi1|FALSE|unique (ssRNA)
# RNA: GGGAGUUCUACAGUCCGACGAUCAAAUUGUUUUUGGAGGGGUUUAUGCUCAAUCCAUGUUCUAUUUCAGUGCCAAUAAAAUUUAGGAAGACUUCACAGUGACUCAAUCGUUCUUUGUGGUAUGAGUGGGUAGCUGUAAGAUAUCAACAGAGGAUUGAGCAUCA
# B6: chr10:72011937:72012038:+|3pUTR|ENSG00000122863|msi1|total|mutant (ssRNA)
# RNA: GGGAGUUCUACAGUCCGACGAUCCAUACACCGCAGGUGGUCACCGAGUUAUUUUCCAAAAGCUGAGGAACAUAAAGCAAAUUCCGGCUUUUGUCCUUCUGCAAUACAUGCACUUGAAAAUAAACAGAAAAGAGAUGUUUAAUACAACAGAGGAUUGAGCAUCA
# B7: chr17:50110931:50111032:+|3pUTR|ENSG00000005882|unk|total|mutant (ssRNA)
# RNA: GGGAGUUCUACAGUCCGACGAUCUGUGCCCAGACAUGUGUGCUCAGGGUGGCUUUCUCCCCCGGACCUUCUGUGUAUACCGUCCGUUUUAUAACCCUGAAUGCCCCCACCCUUCCCCUAAGCACACAGGGGUUAAAGCUGUGUCAACAGAGGAUUGAGCAUCA
# B8: chr6:132588675:132589686:-|CDS|ENSG00000135569|control|control|control (ssRNA)
# RNA: GGGAGUUCUACAGUCCGACGAUCUGCCAAGACCCUGGGCAUUGCUGUGGGCAUAUACCUCUUGUGCUGGCUGCCCUUCACCAUAGACACGAUGGUCGACAGCCUCCUUCACUUUAUCACACCCCCACUGGUCUUUGACAUCUUCAACAGAGGAUUGAGCAUCA
# B9: chr2:1632407:1632508:-|3pUTR|ENSG00000130508|msi1|total|mutant (ssRNA)
# RNA: GGGAGUUCUACAGUCCGACGAUCUUGGUAAGUGAUUGAUAAAAAUUGGUUGGUGUUUCAUGACAUGUGGACUUCUUUUGAAACCGCAAGUCAAAUGCCGUGACCAAAUUGUGGAAGAGAUUUCUGUCAAACCGGAAAUGUGUACAACAGAGGAUUGAGCAUCA
# B10: ENSG00000198589:be:win_3901|CDS|ENSG00000198589|bound_else_gene|NA|bound_elsewhere_windowed (ssRNA)
# RNA: GGGAGUUCUACAGUCCGACGAUCUCUACUGUGUUUCGUAUUCCUGAGUUCAACUGGUCUCAGAUGCAUCAACGUUUGCUCACUGAUCUAUUAUUUUCAAUAGAAACAGAUAUACAGAUGUGGAGAAGCCAUUCAACAAAGACACAACAGAGGAUUGAGCAUCA
# B11: chr6:21593967:21594078:+|5pUTR|ENSG00000124766|unk|FALSE|bound_elsewhere (ssRNA)
# RNA: GGGAGUUCUACAGUCCGACGAUCUUAGUGCCGAUUCCGCCCACAGAGAGUCCUGGAGCCACAGUCUUUUUUGCUUUGCAUUGUAGGAGAGGGACUAAGUGCUAGAGACUAUGUCGCUUUCCUGAGCUACCGAGAGCGCUCGUGCAACAGAGGAUUGAGCAUCA
# B12: chr9:88477803:88477904:+|3pUTR|ENSG00000106723|msi1|FALSE|bound_elsewhere (ssRNA)
# RNA: GGGAGUUCUACAGUCCGACGAUCGACAAUACAAGACAUGAAUCUAUGUAUAAAAUUUAUCGGCCUUUCUCAUUUACCUGCUCUAGUAUUAUUGUAUUGUGUGUGCGUGCGUGUGUGAUGUCAGGCUGCCACGUAAAACUUCAGCAACAGAGGAUUGAGCAUCA
# B13: chr17:68278117:68278284:-|CDS|ENSG00000108932|unk|FALSE|unique (ssRNA)
# RNA: GGGAGUUCUACAGUCCGACGAUCGCUUUGUUCCAAAGCCAAUGUGUAUACUGAAGUGCCUGAUGGAGGAUGGGGCUGGGCGGUAGCUGUUUCAUUUUUCUUCGUUGAAGUCUUCACCUACGGCAUCAUCAAGACAUUUGGUGUCAACAGAGGAUUGAGCAUCA
# B14: ENSG00000112146:stop:overlap|stop_codon|ENSG00000112146|stop_codon|NA|stop_codon (ssRNA)
# RNA: GGGAGUUCUACAGUCCGACGAUCACACCCCCUUGUUCUUCGCCAGAGUAAGGAGCUACACAGCUUUCUCAGAAAGGCCUCUGUAGAGCCUCAAGUCCAGUCCUCUAUCACUUUUGCAUGAAUUAAAGUAUAUAGCGCAAAAGACAACAGAGGAUUGAGCAUCA
# B15: ENSG00000070961:be:win_5851|3pUTR|ENSG00000070961|bound_else_gene|NA|bound_elsewhere_windowed (ssRNA)
# RNA: GGGAGUUCUACAGUCCGACGAUCAUGAAUGUAAUUACCAAAAGAUUUAGAAGUGCAUGUGCUUUGGAGGAUUUGUAUUGAGCUUUUACAGUAUUCAUUUUUCAACUCAAGGCAAUGGCUUUCUACACCAACUCUAAUCCAUAACAACAGAGGAUUGAGCAUCA
# B16: ENSG00000070961:be:win_3451|CDS|ENSG00000070961|bound_else_gene|NA|bound_elsewhere_windowed (ssRNA)
# RNA: GGGAGUUCUACAGUCCGACGAUCAGGAUAGAAGAUUCAGAGCCUCAUAUCCCCCUUAUUGAUGACACUGAUGCCGAAGAUGAUGCUCCUACAAAACGUAACUCCAGUCCUCCACCCUCUCCCAACAAAAAUAACAAUGCUGUUCAACAGAGGAUUGAGCAUCA
# B17: chr11:61866962:61867357:+|3pUTR|ENSG00000134824|msi1|FALSE|unique (ssRNA)
# RNA: GGGAGUUCUACAGUCCGACGAUCAGAUUCAGGGGAAGGGCAGGCACCAACAACUCAGAAUGGGGGCUUUCGGGGAGGGCGCCUAGUCCCCCCAGCUCUAAGCAGCCAGGAGGGACCUGCAUCUAAGCAUCUGGGUUGCCAUGGCAACAGAGGAUUGAGCAUCA
# B18: chr2:32508095:32508220:+|CDS|ENSG00000115760|unk|total|mutant (ssRNA)
# RNA: GGGAGUUCUACAGUCCGACGAUCAGCCGAAGCCGCUUCUGCUGUCUGCCUCCGACUACAUCGUCCACGGGAUGCCAGCACAUCCGGCCUUUCACAAAUUAAAUUAUUGGGGCUCACUGCUUUUGGUACCACCUCUUCUGCAACCAACAGAGGAUUGAGCAUCA
# B19: chr14:92797766:92797867:+|CDS|ENSG00000066455|msi1|total|mutant (ssRNA)
# RNA: GGGAGUUCUACAGUCCGACGAUCCAUUUUGUGCGAAGAAAAAAGUCAGAACCUGAUGAUGAGCUGCUGUUUGAUUUUCUUAACCGUUCACAGAAGGAGCCUACCGGGAGGGUGGAAAUCAGAAAGGAAAAAGGCAAGACACCUCAACAGAGGAUUGAGCAUCA
# B20: chr18:70325936:70326038:+|CDS|ENSG00000170677|unk|total|mutant (ssRNA)
# RNA: GGGAGUUCUACAGUCCGACGAUCAGCUUUCGCUCCCAUGGUAAAACACUUCACACCCGAAUUGAGCACUCAAAUGGCCGGUUCCGCUUUUAUGAACAGCCAGAUGUGGAAGGACAUACGUCCACCGUUGAUCUAAUUGAGCAUCAACAGAGGAUUGAGCAUCA
# B21: chr11:43405833:43405939:+|CDS|ENSG00000052841|unk|FALSE|unique (ssRNA)
# RNA: GGGAGUUCUACAGUCCGACGAUCGGCCCAAACCCCUGACUGUUCCAUAACUGACUUCAGAAAAAGCCACACUCUGUCCUACUUAGUCAAAGAAUUAGAGGUUCGCAUGGAUCUGAAAGCCAAAAUGCCAGAUGACCAUGCACGCAACAGAGGAUUGAGCAUCA
# B22: chr6:1612588:1612689:+|3pUTR|ENSG00000054598|msi1|total|mutant (ssRNA)
# RNA: GGGAGUUCUACAGUCCGACGAUCUUUAUUCAUGGACUUGUUUUAAAAUGUAAAUUGCAACACCGUAAUUUAUUUUUAAUUUGCCGUUGGAUGUCGUGGACCAAACGCCAGAAAGUGUUCCCAAAACCUGACGUUAAAUUGCCUCAACAGAGGAUUGAGCAUCA
# Target: T1, UNK ZnF1-6 (called full-length)
# Test: nsRBNS (natural sequence RNA bind-n-seq); RBNS binding buffer (assumed for nsRBNS): 25 mM Tris pH 7.5, 150 mM KCl, 3 mM MgCl2, 0.01% Triton X-100, 500 ug/ml BSA, 20 U/ml SUPERase-In, 4 C; UNK is unkempt and MSI1 is Musashi-1; names of the RNAs are library labels; protein concentration not given here; high values mean tight binding
row,Binder,binding signal [enrichment R]
1,B1,0.569
2,B2,0.637
3,B3,0.839
4,B4,0.639
5,B5,0.698
6,B6,0.34
7,B7,1.06
8,B8,0.967
9,B9,0.207
10,B10,0.382
11,B11,0.815
12,B12,1.09
13,B13,0.822
14,B14,0.367
15,B15,0.908
16,B16,0.813
17,B17,0.948
18,B18,0.577
19,B19,0.771
20,B20,0.461
21,B21,1.07
22,B22,0.325

# — PMC12136788
